In PubChem BioAssay (Tox21) one finds Potency and outcome data, which are given here for 26 molecules.

Where “and” joins values, the source holds several entries; their conditions need not be identical. Equal entries are not always repeated. Records with an inconclusive call do not appear. More than one record can exist for a structure, and the calls need not agree. Calls of active or inactive are those of the source. Unless noted, the call rests on the fitted dose curve; in most records, active means well fitted curve in the direction sought with a large enough effect in the repeat runs; inconclusive means weak or mixed curves; inactive means no such curve, though single readings can be large; an effect the other way counts as inactive or inconclusive.

Experiment [1] can be described thus: A CellTox Green Cytotoxicity Assay to monitor cytotoxicity in HepG2 cells - 8 hour (AID 1224890). Further: nearly all actives have a fitted effect of over 45% in size. Further: potency means the concentration at half of the fitted maximal effect. The procedure, abridged: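 Real-time, homogeneous cytotoxicity readout: dead-cell DNA staining by CellTox Green in HepG2 monolayers, fluorescence measured at timed intervals up to 40 h of continuous compound exposure.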
A short description of experiment [2]: qHTS assay to identify small molecule antagonists of the estrogen receptor alpha (ER-alpha) signaling pathway using the BG1 cell line in the presence of 0.1 nM 17-beta-estradiol - cell viability counter screen (AID 1259241). Further: nearly all actives have a fitted effect of over 40% in size. Further: potency means the concentration at half of the fitted maximal effect. Put shortly: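 Measures cytotoxicity alongside the ER-alpha antagonist readout: VM7Luc4E2 cells, charcoal-stripped serum, 0.1 nM 17beta-estradiol final, 22 hr compound incubation at 37C, CellTiter-Fluor fluorescence.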
A general note: qHTS replaces the single test concentration by a dilution series.

The nature of experiment [3]: qHTS assay to identify small molecule antagonists of the androgen receptor (AR) signaling pathway using the MDA cell line in the presence of 0.5 nM R1881 - cell viability counter screen (AID 1259242). Further: nearly all actives have a fitted effect of over 45% in size. Further: potency means the concentration at half of the fitted maximal effect. Put shortly: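 Cytotoxicity toward MDA-kb2 cells is measured by CellTiter-Fluor live-cell protease fluorescence after 16 hr compound exposure at 37C in the presence of 0.5 nM R1881 stimulator.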

For experiment [4], the target named is Estrogen receptor (Homo sapiens) (UniProt P03372). Description: qHTS assay to identify small molecule antagonists of the estrogen receptor alpha (ER-alpha) signaling pathway using the BG1 cell line in the presence of 0.1 nM 17-beta-estradiol (AID 1259244). Further: nearly all actives have a fitted effect of over 50% in size. Further: potency means the concentration at half of the fitted maximal effect. Put shortly:
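After 5 days in hormone-depleted medium (charcoal-stripped serum, no phenol red), VM7Luc4E2 cells were seeded, incubated 24 h, then co-treated with compound and 0.1 nM (final) estradiol for 22 h before luminescence detection.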

Experiment [5] can be described thus: qHTS assay to identify small molecule HDAC inhibitors (AID 1259364). Further: nearly all actives have a fitted effect of over 45% in size. Further: potency means the concentration at half of the fitted maximal effect. The procedure, abridged:
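Homogeneous cell-based luminescent assay of endogenous class I/II HDAC activity; HCT-116 cells, 2 h compound exposure, 30 min HDAC-Glo development at RT.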

Experiment [6] can be described thus: qHTS assay to identify small molecule HDAC inhibitors - cell viability counter screen (AID 1259365). Further: series mostly up to about 92 µM; nearly all actives have a fitted effect of over 50% in size. The procedure, abridged: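 Following a 2hr exposure of overnight-plated wild-type HCT-116 cells to DMSO-delivered compounds, CellTiter-Glo was added and luminescence recorded after 30min at room temperature.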
A short description of experiment [7]: qHTS assay to identify small molecule agonists of the sonic hedgehog signaling (Shh) pathway - cell viability counter screen (AID 1259366). Further: nearly all actives have a fitted effect of over 50% in size. Further: potency means the concentration at half of the fitted maximal effect. The procedure, abridged:
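After a 4hr attachment at 37C, NIH/3T3 cells bearing an integrated Gli1-driven luciferase reporter were dosed with compounds. Treatment lasted 24hr, with the final hour including CellTiter-Fluor for a fluorescence viability measurement.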

Experiment [8] in a line: qHTS assay to identify small molecule antagonists of the sonic hedgehog signaling (Shh) pathway - cell viability counter screen (AID 1259367). Further: nearly all actives have a fitted effect of over 55% in size. Further: potency means the concentration at half of the fitted maximal effect. The procedure, abridged:
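Using CellTiter-Fluor, viability of Gli1-Luc reporter 3T3 cells is read by fluorescence in the wells used for the Shh luciferase assay. Treatment lasts 23 hr with conditioned medium, then reagent 1 hr at 37C.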

Experiment [9] in a line: qHTS assay to identify small molecule phospholipidosis (PLD) inducers (AID 1259344; active means well fitted curve in the direction sought with a large enough effect; an effect the other way counts as inactive or inconclusive). Put shortly:
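Fluorescent phospholipid staining (LipidTOX Red) measured by automated microscopy in fixed HepG2 cells after 24 h treatment; nuclei counterstained with Hoechst 33342; amiodarone as reference inducer.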

Estrogen receptor (Homo sapiens), sequence (P03372 whole entry, looked up): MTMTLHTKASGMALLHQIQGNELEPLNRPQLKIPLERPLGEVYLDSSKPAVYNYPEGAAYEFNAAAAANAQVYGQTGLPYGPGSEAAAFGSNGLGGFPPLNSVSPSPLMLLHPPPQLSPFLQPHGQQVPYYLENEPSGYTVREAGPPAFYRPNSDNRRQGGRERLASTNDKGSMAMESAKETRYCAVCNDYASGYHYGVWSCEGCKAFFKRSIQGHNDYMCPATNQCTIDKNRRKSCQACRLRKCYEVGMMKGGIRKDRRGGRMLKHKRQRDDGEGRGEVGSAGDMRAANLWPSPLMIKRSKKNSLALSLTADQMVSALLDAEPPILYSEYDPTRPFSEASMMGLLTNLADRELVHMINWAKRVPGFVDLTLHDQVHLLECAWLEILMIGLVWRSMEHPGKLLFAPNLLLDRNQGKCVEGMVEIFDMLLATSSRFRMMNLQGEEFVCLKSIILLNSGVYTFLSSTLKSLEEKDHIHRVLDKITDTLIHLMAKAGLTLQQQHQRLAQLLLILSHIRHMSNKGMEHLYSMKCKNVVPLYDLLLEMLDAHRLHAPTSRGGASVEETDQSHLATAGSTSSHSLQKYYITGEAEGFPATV

Take `CCCCOCCOCCOCCO`: the Potency entry in experiment [1], in experiment [2], in [3], in experiment [4], in [5] and in [7] was “inactive” in each case. In experiment [8], the Potency entry is “inactive”. Also, the call in experiment [6] was inactive.

As for `Nc1ccc(Cl)cc1Cl`, the Potency entry in experiment [1], in experiment [2], in [3], in experiment [4], in experiment [5] and in experiment [8] was “inactive” each time. The molecule was called inactive in experiment [6].

In the case of `CCCCNS(=O)(=O)c1ccccc1`, the Potency entry in experiment [1], in experiment [2], in experiment [3], in experiment [4], in experiment [5] and in experiment [7] was “inactive” in each case. In experiment [8], the Potency entry was “inactive”. Also, the outcome in experiment [6] was inactive.

For the molecule `O=C(c1ccccc1)c1ccc(O)cc1O`, the Potency result in [1], in experiment [2], in [3], in [4], in experiment [5] and in [7] was “inactive” throughout. For the same molecule, the outcome in [6] was inactive. In addition, the Potency in experiment [8] was 55.5 µM (active) and inactive.

As for `Nc1ccc(Nc2ccccc2)cc1`, the Potency result in experiment [1], in experiment [2], in experiment [3], in [4] and in experiment [5] was “inactive” in each case. The outcome in [6] was inactive. The figures for the Potency in experiment [7] and in [8] were 61.1 µM (active) and 48.6 µM (active), respectively.

Consider `COC(=O)C1=C(C)NC(C)=C(C(=O)OCCN(C)Cc2ccccc2)C1c1cccc([N+](=O)[O-])c1` (stereo unspecified), for which the Potency entry in [1] and in experiment [5] was “inactive” throughout. The Potency was 54.2 µM (active) in experiment [2]; 60.8 µM (active) and inactive in experiment [3]; 68.2 µM (active) in experiment [4]; 48.3 µM (active) and 2.37 µM (active) in experiment [8]. Also, the molecule was classed as inactive in experiment [6].

For the molecule `OC(CCl)CCl`, the Potency result in experiment [1], in [2], in experiment [3], in experiment [4], in [5] and in [7] was “inactive” each time. For the same molecule, in experiment [8], the Potency result is “inactive”. Also, the outcome in experiment [6] was inactive.

Take `CC(C)OB(OC(C)C)OC(C)C`: the Potency result in experiment [1], in experiment [2], in experiment [3], in [4], in experiment [5] and in experiment [7] was “inactive” throughout. Further, in experiment [8], the Potency result is “inactive”. In experiment [6], the outcome was inactive.

For the molecule `CC(C)=CCCC(C)CCO` (stereo unspecified), the Potency result in experiment [1], in experiment [2], in [3], in experiment [4], in experiment [5] and in experiment [7] was “inactive” in each case. In addition, the Potency entry in experiment [8] is “inactive”. Further, the call in [6] was inactive.

Consider `CC(C)OC=O`, for which the Potency result in experiment [1], in [2], in [3], in experiment [4], in experiment [5] and in experiment [7] was “inactive” in each case. In addition, in experiment [8], the Potency result is “inactive”. The result in experiment [6] was inactive.

Consider `O=[N+]([O-])c1ccc2c(c1)Cc1ccccc1-2`, for which the Potency entry in experiment [1], in experiment [2], in [3], in experiment [4], in experiment [5] and in experiment [8] was “inactive” each time. In addition, in experiment [6], the outcome was inactive.

With `CCC(C)OC(=O)c1ccc(O)cc1` (stereo unspecified), the Potency entry in experiment [1], in experiment [2], in experiment [3], in experiment [4], in [7] and in experiment [8] was “inactive” each time. Further, in experiment [6], the result was inactive.

On to `Nc1ncnc2nc[nH]c12`, for which the Potency result in experiment [1], in experiment [2], in [3], in experiment [4], in [9] and in experiment [5] was “inactive” each time. Further, the Potency entry in [7] and in experiment [8] was “inactive” in each case.

On to `O=C(/C=C/C=C/c1ccc2c(c1)OCO2)N1CCCCC1`, for which the Potency entry in experiment [1], in [2], in [3], in experiment [4] and in experiment [8] was “inactive” throughout. Moreover, in experiment [5], the Potency was 9.71 µM (active) and 8.63 µM (active). For the same molecule, the molecule was classed as inactive in [6].

In the case of `c1ccc2sc(SSN3CCOCC3)nc2c1`, the Potency result in experiment [1], in experiment [2], in experiment [3], in [4] and in experiment [5] was “inactive” each time. Further, the call in [6] was inactive. Further, the values for the Potency in [7] and in experiment [8] were 48.5 µM (active) and 54.4 µM (active), respectively.

For the molecule `CCC(C)(O)CCCC(C)C` (stereo unspecified), the Potency result in [1], in experiment [2], in [3], in experiment [4], in experiment [5] and in [7] was “inactive” in each case. The Potency result in experiment [8] is “inactive”. Further, the molecule was called inactive in experiment [6].

Consider `c1cc(-c2ccncc2)ccn1`, for which the Potency result in [1], in experiment [2], in [3], in experiment [4], in experiment [5] and in experiment [8] was “inactive” each time. For the same molecule, in experiment [6], the molecule was called inactive.

Regarding `COc1ccc(OC)c(C(O)CNC(=O)CN)c1` (stereo unspecified), the Potency result in experiment [1], in [2], in experiment [3], in experiment [4], in experiment [9] and in experiment [5] was “inactive” each time. In addition, the Potency result in experiment [8] was “inactive”. Also, the molecule was called inactive in experiment [6].

As to `S=C(NC1CCCCC1)NC1CCCCC1`, the Potency entry in [1], in [2], in experiment [3], in experiment [5] and in experiment [7] was “inactive” each time. Besides, the Potency in experiment [4] is 53.4 µM (active) and 48.6 µM (active); in [8] it was “inactive and 30.6 µM (active)”. Also, the outcome in experiment [6] was inactive.

For the molecule `COc1ccccc1/C=C/C=O`, the Potency result in [1], in experiment [2], in experiment [3], in experiment [4], in experiment [5] and in [7] was “inactive” throughout. Besides, the Potency result in [8] was “inactive”. Further, the molecule was classed as inactive in [6].

Take `c1ccncc1`: the Potency result in experiment [1], in [2], in experiment [3], in [4], in experiment [5] and in [7] was “inactive” each time. Besides, the Potency entry in experiment [8] was “inactive”. In addition, in experiment [6], the call was inactive.

`C=CC(C)(CCC=C(C)C)OC(C)=O` (stereo unspecified): the Potency entry in [1], in experiment [2], in experiment [3], in experiment [4], in experiment [5] and in experiment [7] was “inactive” in each case. The Potency entry in experiment [8] is “inactive”. In addition, the molecule was called inactive in [6].

With `OC1CCCCCCCCCCC1`, the Potency in [1] is 43.6 µM (active). The Potency entry in experiment [2], in [3], in experiment [4], in [5] and in experiment [8] was “inactive” each time. Besides, the result in experiment [6] was inactive.

For the molecule `O=Cc1ccccc1O`, the Potency entry in [1], in [2], in experiment [3], in experiment [4], in [5] and in experiment [7] was “inactive” in each case. In addition, the Potency result in [8] was “inactive”. In addition, in [6], the result was inactive.

As for `O=S(=O)(O)c1ccc(O)cc1`, the Potency entry in experiment [1], in experiment [2], in [3], in [4], in [9] and in experiment [5] was “inactive” in each case. In addition, the Potency entry in experiment [8] was “inactive”. Further, the outcome in experiment [6] was inactive.

In the case of `CCCCOCCOCCO`, the Potency result in [1], in experiment [2], in experiment [3], in experiment [4], in experiment [5] and in experiment [7] was “inactive” in each case. For the same molecule, in [8], the Potency result was “inactive”. For the same molecule, in [6], the outcome was inactive.
